Source: PubChem BioAssay (Tox21)
Where “and” joins values, the source holds several entries; their conditions need not be identical. Equal values may be shown once. Calls of active or inactive are those of the source. Where a call stands in place of a potency, no number is given. The call rests on the fitted dose curve; in most records, active means well fitted curve in the direction sought with a large enough effect in the repeat runs; inconclusive means weak or mixed curves; inactive means flat fitted curve, though single readings scatter.

test: qHTS assay to test for compound auto fluorescence at 460 nm (blue) in HEK293 cell free culture (AID 720681); settings: cell-free medium, autofluorescence 405/460 nm (blue); series mostly up to 91.3 µM; further: potency means the concentration at half of the fitted maximal effect
Summary of the method: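 Blue fluorescence (Ex 405/Em 460 nm, triamterene-equivalent) was read immediately after pin transfer of compound or DMSO into medium (DMEM, 10% FBS) without cells.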

SMILES	Potency
Cc1ccccc1Cl	inactive
CCCCCCC(=O)O	inactive
COc1ccccc1[N+](=O)[O-]	inactive
Cc1ccccc1C=O	inactive
Nc1cccc(C(F)(F)F)c1	inactive
CCCOC(=O)NCCCN(C)C	inactive
COc1ccc(N)c(OC)c1	inactive
Nc1nc(N)c2nc(-c3ccccc3)c(N)nc2n1	12.6 µM (active) and 39.8 µM (active)
Cc1ccc(Cl)cc1	inactive
CC/C=C(\C(=O)N[C@@H]1C(=O)N2C(C(=O)OCOC(=O)C(C)(C)C)=C(COC(N)=O)CS[C@H]12)c1csc(N)n1	inactive
CC(C)=CCC/C(C)=C/C=O	inactive
Cc1nnc(NS(=O)(=O)c2ccc(N)cc2)s1	inactive
CC(=O)OCc1ccc2c(c1)OCO2	inactive
NC(=O)NC(N)=O	inactive
CC(=O)c1nccs1	inactive
OCc1ccc(Cl)cc1Cl	inactive
CC1(C)C(=O)N(Cl)C(=O)N1Cl	inactive
CCc1cccc(CC)c1N	inactive
O=C(O)Cc1c[nH]c2ccccc12	inactive

SMILES	Potency
NC(=O)c1ncn([C@@H]2O[C@H](CO)[C@@H](O)[C@H]2O)n1	inactive
CCCN(CCC)C(=O)SCC	inactive
CCOC(=O)CC(=O)OCC	inactive
CCCCCCCCCCCCCC(=O)O	inactive
CCCCCCCC(=O)O	inactive
O=C(c1ccccc1)c1ccc(O)c(O)c1O	inactive
O=[N+]([O-])c1ccccc1C(F)(F)F	inactive
COc1ccc([C@@H]2CC(=O)c3c(O)cc(O[C@@H]4O[C@H](CO[C@@H]5O[C@@H](C)[C@H](O)[C@@H](O)[C@H]5O)[C@@H](O)[C@H](O)[C@H]4O)cc3O2)cc1OC	inactive
CC(=O)OC(C)(C)C1CC=C(C)CC1 (stereo not drawn)	inactive
Cc1ccc(C(C)C)cc1	inactive
c1cnc2c(c1)ccc1cccnc12	inactive
Cc1cc(CC(=O)O)n(C)c1C(=O)c1ccc(Cl)cc1	inactive
C[Si](C)(C)N[Si](C)(C)C	inactive
OC[C@H]1O[C@@H](Oc2ccc(O)cc2)[C@H](O)[C@@H](O)[C@@H]1O	inactive
CCCCCCCCC(=O)O	inactive
CCn1cc(C(=O)O)c(=O)c2cc3c(cc21)OCO3	inactive
Cc1cc(C)cc(O)c1	inactive
Cc1ccc([N+](=O)[O-])cc1N	inactive
CC(C)(C)NC[C@H](O)COc1nsnc1N1CCOCC1	inactive

test: qHTS assay to test for compound auto fluorescence at 535 nm (green) in HEK293 cell free culture (AID 720682); settings: cell-free medium, green autofluorescence 485/535 nm, stronger effect = higher value; series mostly up to 91.3 µM
Summary of the method: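 Steps: dispense DMEM/10% FBS into empty wells; pin in compound or DMSO; measure fluorescence at 485/535 nm. Values are fluorescein equivalents.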

SMILES	outcome
Cc1ccccc1Cl	inactive
CCCCCCC(=O)O	inactive
Cc1ccccc1C=O	inactive
CCCOC(=O)NCCCN(C)C	inactive
COc1ccc(N)c(OC)c1	inactive
Nc1nc(N)c2nc(-c3ccccc3)c(N)nc2n1	inactive
Cc1ccc(Cl)cc1	inactive
CC/C=C(\C(=O)N[C@@H]1C(=O)N2C(C(=O)OCOC(=O)C(C)(C)C)=C(COC(N)=O)CS[C@H]12)c1csc(N)n1	inactive
CC(C)=CCC/C(C)=C/C=O	inactive
Cc1nnc(NS(=O)(=O)c2ccc(N)cc2)s1	inactive
CC(=O)OCc1ccc2c(c1)OCO2	inactive
CC(=O)c1nccs1	inactive
OCc1ccc(Cl)cc1Cl	inactive
CC1(C)C(=O)N(Cl)C(=O)N1Cl	inactive
CCc1cccc(CC)c1N	inactive
NC(=O)c1ncn([C@@H]2O[C@H](CO)[C@@H](O)[C@H]2O)n1	inactive

SMILES	outcome
CCOC(=O)CC(=O)OCC	inactive
CCCCCCCCCCCCCC(=O)O	inactive
CCCCCCCC(=O)O	inactive
O=C(c1ccccc1)c1ccc(O)c(O)c1O	inactive
O=[N+]([O-])c1ccccc1C(F)(F)F	inactive
COc1ccc([C@@H]2CC(=O)c3c(O)cc(O[C@@H]4O[C@H](CO[C@@H]5O[C@@H](C)[C@H](O)[C@@H](O)[C@H]5O)[C@@H](O)[C@H](O)[C@H]4O)cc3O2)cc1OC	inactive
Cc1ccc(C(C)C)cc1	inactive
c1cnc2c(c1)ccc1cccnc12	inactive
Cc1cc(CC(=O)O)n(C)c1C(=O)c1ccc(Cl)cc1	inactive
C[Si](C)(C)N[Si](C)(C)C	inactive
OC[C@H]1O[C@@H](Oc2ccc(O)cc2)[C@H](O)[C@@H](O)[C@@H]1O	inactive
CCCCCCCCC(=O)O	inactive
CCn1cc(C(=O)O)c(=O)c2cc3c(cc21)OCO3	inactive
Cc1cc(C)cc(O)c1	inactive
Cc1ccc([N+](=O)[O-])cc1N	inactive
CC(C)(C)NC[C@H](O)COc1nsnc1N1CCOCC1	inactive

test: qHTS assay to test for compound auto fluorescence at 590 nm (red) in HEK293 cell free culture (AID 720683); settings: cell-free medium autofluorescence, Ex540/Em590 red; series mostly up to 91.3 µM
Summary of the method: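 Red-channel autofluorescence of compounds in culture medium (DMEM, 10% FBS), no cells, measured at 540/590 nm. Rose Bengal sodium is the reference fluorophore for equivalence.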

SMILES	outcome
Cc1ccccc1Cl	inactive
CCCCCCC(=O)O	inactive
COc1ccccc1[N+](=O)[O-]	inactive
Cc1ccccc1C=O	inactive
Nc1cccc(C(F)(F)F)c1	inactive
CCCOC(=O)NCCCN(C)C	inactive
COc1ccc(N)c(OC)c1	inactive
Nc1nc(N)c2nc(-c3ccccc3)c(N)nc2n1	inactive
Cc1ccc(Cl)cc1	inactive
CC/C=C(\C(=O)N[C@@H]1C(=O)N2C(C(=O)OCOC(=O)C(C)(C)C)=C(COC(N)=O)CS[C@H]12)c1csc(N)n1	inactive
CC(C)=CCC/C(C)=C/C=O	inactive
Cc1nnc(NS(=O)(=O)c2ccc(N)cc2)s1	inactive
CC(=O)OCc1ccc2c(c1)OCO2	inactive
NC(=O)NC(N)=O	inactive
CC(=O)c1nccs1	inactive
OCc1ccc(Cl)cc1Cl	inactive
CC1(C)C(=O)N(Cl)C(=O)N1Cl	inactive
CCc1cccc(CC)c1N	inactive
O=C(O)Cc1c[nH]c2ccccc12	inactive

SMILES	outcome
NC(=O)c1ncn([C@@H]2O[C@H](CO)[C@@H](O)[C@H]2O)n1	inactive
CCCN(CCC)C(=O)SCC	inactive
CCOC(=O)CC(=O)OCC	inactive
CCCCCCCCCCCCCC(=O)O	inactive
CCCCCCCC(=O)O	inactive
O=C(c1ccccc1)c1ccc(O)c(O)c1O	inactive
O=[N+]([O-])c1ccccc1C(F)(F)F	inactive
COc1ccc([C@@H]2CC(=O)c3c(O)cc(O[C@@H]4O[C@H](CO[C@@H]5O[C@@H](C)[C@H](O)[C@@H](O)[C@H]5O)[C@@H](O)[C@H](O)[C@H]4O)cc3O2)cc1OC	inactive
CC(=O)OC(C)(C)C1CC=C(C)CC1 (stereo not drawn)	inactive
Cc1ccc(C(C)C)cc1	inactive
c1cnc2c(c1)ccc1cccnc12	inactive
Cc1cc(CC(=O)O)n(C)c1C(=O)c1ccc(Cl)cc1	inactive
C[Si](C)(C)N[Si](C)(C)C	inactive
OC[C@H]1O[C@@H](Oc2ccc(O)cc2)[C@H](O)[C@@H](O)[C@@H]1O	inactive
CCCCCCCCC(=O)O	inactive
CCn1cc(C(=O)O)c(=O)c2cc3c(cc21)OCO3	inactive
Cc1cc(C)cc(O)c1	inactive
Cc1ccc([N+](=O)[O-])cc1N	inactive
CC(C)(C)NC[C@H](O)COc1nsnc1N1CCOCC1	inactive
